Compounds without any hit were thinned out: in the full panel of roughly 79,000, 15% have a hit. Calls of active or inactive are those of the source. Cut-off read from the data, not from the text of the source: active = growth inhibition above about 70%; inactive = the rest.
How the values were obtained:
[1] = NCI Yeast Anticancer Drug Screen. Data for the mec2-1 strain (AID 157); conditions: S. cerevisiae mec2-1 strain, hits give high values
In short: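 Strain: mec2-1 (DNA repair/cell cycle alteration). Compound exposure, then growth measured; inhibition expressed relative to vehicle.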

[2] = NCI Yeast Anticancer Drug Screen. Data for the rad14 strain (AID 159);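 note: 0% = growth of vehicle-treated control cultures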; conditions: S. cerevisiae rad14 strain growth inhibition, hits give high values
In short: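 Growth inhibition vs vehicle controls; genetically altered yeast strain (DNA damage repair defect) treated with test compounds.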

[3] = NCI Yeast Anticancer Drug Screen. Data for the sgs1 mgt1 strain (AID 161);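 note: 0% = growth of cultures given vehicle only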; conditions: S. cerevisiae sgs1 mgt1 strain, hits give high values
In short: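 Read-out: growth inhibition vs vehicle controls. Cells: mutant yeast strain deficient in DNA damage repair.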

[4] = NCI Yeast Anticancer Drug Screen. Data for the CLN2oe strain (AID 163);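 note: 0% = growth of vehicle-only control cultures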; conditions: S. cerevisiae CLN2oe strain, hits give high values
In short: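 Growth of a genetically modified yeast strain is measured after compound exposure and compared with cultures given vehicle alone.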

[5] = NCI Yeast Anticancer Drug Screen. Data for the cln2 rad14 strain (AID 165);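 note: 0% = growth equal to vehicle treated cultures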; conditions: S. cerevisiae cln2 rad14 strain, hits give high values
In short: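 Compounds are applied to the cln2 rad14 yeast strain, and growth is then compared with that of vehicle-treated cultures to give inhibition.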

[6] = NCI Yeast Anticancer Drug Screen. Data for the bub3 strain (AID 167); conditions: S. cerevisiae bub3 mutant strain, hits give high values
In short: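 Readout: yeast growth inhibition, expressed relative to vehicle-only wells. The test organism is a mutant strain from a panel with lesions in DNA repair or checkpoint genes.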

[7] = NCI Yeast Anticancer Drug Screen. Data for the wt2 strain (AID 169);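 note: 0% = growth of vehicle-treated yeast cultures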; conditions: S. cerevisiae wt2 strain growth inhibition, hits give high values
In short: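 This strain belongs to a panel of yeast strains with defined genetic alterations in DNA damage repair or cell cycle control. Compounds are applied, and growth inhibition is measured against vehicle-treated cultures.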

[8] = NCI Yeast Anticancer Drug Screen. Data for the mlh1 strain (AID 171);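 note: 0% = growth of vehicle-treated control cultures of the same strain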; conditions: S. cerevisiae mlh1 strain growth inhibition, hits give high values
In short: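 Growth of the mutant yeast strain after compound exposure, expressed as inhibition relative to vehicle-only controls.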

[9] = NCI Yeast Anticancer Drug Screen. Data for the sgs1 strain (AID 173);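 note: 0% = growth of vehicle-only control cultures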; conditions: S. cerevisiae sgs1 mutant, hits give high values
In short: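 Growth of a yeast strain bearing a defined genetic alteration is measured after compound treatment. Inhibition is expressed relative to vehicle-only controls.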

[10] = NCI Yeast Anticancer Drug Screen. Data for the rad18 strain (AID 177); conditions: S. cerevisiae rad18 mutant growth inhibition, hits give high values
In short: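 Growth of the mutant yeast strain after compound exposure, normalised to vehicle-only cultures.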

[11] = NCI Yeast Anticancer Drug Screen. Data for the rad52 strain (AID 147);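 note: 0% = growth of vehicle-treated control cultures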; conditions: S. cerevisiae rad52 mutant growth inhibition, hits give high values
In short: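 Compounds are applied to a genetically defined yeast strain lacking normal DNA damage repair, and inhibition of growth is expressed relative to cultures given vehicle only.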

[12] = NCI Yeast Anticancer Drug Screen. Data for the wt1 strain (AID 149);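 note: 0% = growth of vehicle-treated wt1 cultures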; conditions: S. cerevisiae wt1 strain (SPY 50644) growth inhibition, hits give high values
In short: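 Growth inhibition read against vehicle controls after compound exposure of the wt1 yeast strain.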

[13] = NCI Yeast Anticancer Drug Screen. Data for the rad50EPP+ strain (AID 151);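 note: 0% = growth of vehicle-treated control cultures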; conditions: S. cerevisiae rad50 mutant strain, hits give high values
In short: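 Compounds were applied to the rad50EPP+ yeast strain, which bears a defined DNA repair alteration, and growth inhibition was determined relative to vehicle-treated cultures.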

[14] = NCI Yeast Anticancer Drug Screen. Data for the rad50 strain (AID 155);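 note: 0% = growth of vehicle-only cultures of the same strain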; conditions: S. cerevisiae rad50 strain growth inhibition, hits give high values
In short: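 Readout: growth inhibition relative to vehicle-treated cultures. Compound exposure was carried out in a genetically defined yeast strain deficient in DNA damage repair.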

[15] = NCI Yeast Anticancer Drug Screen. Data for the mlh1 rad18 strain (AID 175); conditions: S. cerevisiae mlh1 rad18 strain growth inhibition, hits give high values
In short: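 Read-out is yeast growth inhibition, calculated against vehicle-only controls. The compound was applied to a strain engineered with DNA damage repair alterations.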

[16] = at 5.0 µM (retest, dose inferred, filed as 0.5)
[17] = at 50.0 µM (retest, dose inferred, filed as 5.0)

Measured: growth inhibition

NC(=O)N1c2ccccc2C=Cc2ccccc21
inactive: [1]; at 100.0 µM -68% | [2]; at 1.2 µM -42% | [2]; at 3.7 µM -28% | [2]; at 11.0 µM -41% | [2]; at 33.0 µM -37% | [2]; at 100.0 µM -37% | [3]; [16] -12% | [3]; [17] 29% | [3]; at 50.0 µM 15.4% | [4]; at 1.2 µM 5% | [4]; at 3.7 µM 19% | [4]; at 11.0 µM 15% | [4]; at 33.0 µM 7% | [4]; at 100.0 µM 0% | [5]; [16] 61% | [5]; [17] 38% | [5]; at 50.0 µM 9.25% | [6]; at 1.2 µM -26% | [6]; at 3.7 µM -34% | [6]; [16] -17% | [6]; at 11.0 µM -41% | [6]; at 33.0 µM -43% | [6]; [17] 3% | [6]; at 50.0 µM 15.3% | [6]; at 100.0 µM -39% | [7]; at 1.2 µM -25% | [7]; at 3.7 µM -30% | [7]; at 11.0 µM -37% | [7]; at 33.0 µM -38% | [7]; at 100.0 µM -43% | [8]; at 1.2 µM -45% | [8]; at 3.7 µM -31% | [8]; at 11.0 µM -40% | [8]; at 33.0 µM -62% | [8]; at 100.0 µM -55% | [9]; at 1.2 µM -78% | [9]; at 3.7 µM -54% | [9]; at 11.0 µM -51% | [9]; at 33.0 µM -52% | [9]; at 100.0 µM -45% | [10]; at 1.2 µM -49% | [10]; at 3.7 µM -51% | [10]; at 11.0 µM -37% | [10]; at 33.0 µM -64% | [10]; at 100.0 µM -59%

OC(CN1CCCCC1)c1cc(Cl)c(Cl)c(Cl)c1 (stereo unspecified)
inactive: [11]; at 1.2 µM 3% | [11]; at 3.7 µM 11% | [11]; at 11.0 µM 17% | [11]; at 33.0 µM 28% | [11]; at 100.0 µM 40% | [12]; at 1.2 µM 4% | [12]; at 3.7 µM 9% | [12]; at 11.0 µM 6% | [12]; at 33.0 µM 6% | [12]; at 100.0 µM 14% | [13]; at 1.2 µM 3% | [13]; at 3.7 µM 8% | [13]; at 11.0 µM 10% | [13]; at 33.0 µM 7% | [13]; at 100.0 µM 1% | [14]; at 1.2 µM 5% | [14]; at 3.7 µM 13% | [14]; [16] 2% | [14]; at 11.0 µM 11% | [14]; at 33.0 µM 20% | [14]; [17] 41% | [14]; at 50.0 µM 38.4% | [14]; at 100.0 µM 36% | [1]; at 1.2 µM 5% | [1]; at 3.7 µM 11% | [1]; [16] 2% | [1]; at 11.0 µM 15% | [1]; at 33.0 µM 24% | [1]; [17] 49% | [1]; at 50.0 µM 32.2% | [1]; at 100.0 µM 38% | [2]; at 1.2 µM 9% | [2]; at 3.7 µM 25% | [2]; at 11.0 µM 33% | [2]; at 33.0 µM 28% | [2]; at 100.0 µM 39% | [3]; [16] 12% | [3]; [17] 49% | [3]; at 50.0 µM 57.1% | [4]; at 1.2 µM 7% | [4]; at 3.7 µM 8% | [4]; at 11.0 µM 32% | [4]; at 33.0 µM 47% | [4]; at 100.0 µM 57% | [5]; [16] 8% | [5]; [17] 35% | [5]; at 50.0 µM 51.6% | [6]; at 1.2 µM 3% | [6]; at 3.7 µM 9% | [6]; [16] 4% | [6]; at 11.0 µM 25% | [6]; at 33.0 µM 38% | [6]; [17] 38% | [6]; at 100.0 µM 53% | [7]; at 1.2 µM 3% | [7]; at 3.7 µM 8% | [7]; at 11.0 µM 10% | [7]; at 33.0 µM 12% | [7]; at 100.0 µM 15% | [8]; at 1.2 µM 5% | [8]; at 3.7 µM 7% | [8]; at 11.0 µM 17% | [8]; at 33.0 µM 18% | [8]; at 100.0 µM 21% | [9]; at 1.2 µM 6% | [9]; at 3.7 µM 14% | [9]; at 11.0 µM 20% | [9]; at 33.0 µM 27% | [9]; at 100.0 µM 37% | [15]; [16] 14% | [15]; [17] 43% | [15]; at 50.0 µM 50.4% | [10]; at 1.2 µM 5% | [10]; at 3.7 µM 13% | [10]; at 11.0 µM 8% | [10]; at 33.0 µM 14% | [10]; at 100.0 µM 22%
active: [6]; at 50.0 µM 70.8%

O=C1c2ccccc2C(=O)c2cc(S(=O)(=O)Nc3ccccc3)ccc21
inactive: [11]; at 1.2 µM 0% | [11]; at 3.7 µM 7% | [11]; at 11.0 µM 16% | [11]; at 33.0 µM 26% | [11]; at 100.0 µM 19% | [12]; at 1.2 µM 5% | [12]; at 3.7 µM 9% | [12]; at 11.0 µM 8% | [12]; at 33.0 µM 9% | [12]; at 100.0 µM 4% | [13]; at 1.2 µM 9% | [13]; at 3.7 µM 21% | [13]; at 11.0 µM 34% | [13]; at 33.0 µM 45% | [13]; at 100.0 µM 47% | [14]; at 1.2 µM 1% | [14]; at 3.7 µM 7% | [14]; [16] 60% | [14]; at 11.0 µM 11% | [14]; at 33.0 µM 23% | [14]; [17] 49% | [14]; at 100.0 µM 22% | [1]; at 1.2 µM -1% | [1]; at 3.7 µM 5% | [1]; [16] 33% | [1]; at 11.0 µM 12% | [1]; at 33.0 µM 21% | [1]; [17] 61% | [1]; at 100.0 µM 19% | [2]; at 1.2 µM -1% | [2]; at 3.7 µM 1% | [2]; at 11.0 µM 7% | [2]; at 33.0 µM 12% | [2]; at 100.0 µM 11% | [3]; [16] 51% | [3]; [17] 61% | [4]; at 1.2 µM -6% | [4]; at 3.7 µM -15% | [4]; at 11.0 µM 5% | [4]; at 33.0 µM 7% | [4]; at 100.0 µM 2% | [5]; [16] 22% | [5]; [17] 37% | [6]; at 1.2 µM 0% | [6]; at 3.7 µM 4% | [6]; [16] 58% | [6]; at 11.0 µM 24% | [6]; at 33.0 µM 33% | [6]; at 100.0 µM 25% | [7]; at 1.2 µM 3% | [7]; at 3.7 µM 6% | [7]; at 11.0 µM 9% | [7]; at 33.0 µM 14% | [7]; at 100.0 µM 8% | [8]; at 1.2 µM 0% | [8]; at 3.7 µM 2% | [8]; at 11.0 µM 10% | [8]; at 33.0 µM 14% | [8]; at 100.0 µM 12% | [9]; at 1.2 µM 2% | [9]; at 3.7 µM 5% | [9]; at 11.0 µM 18% | [9]; at 33.0 µM 22% | [9]; at 100.0 µM 18% | [10]; at 1.2 µM 0% | [10]; at 3.7 µM 2% | [10]; at 11.0 µM 9% | [10]; at 33.0 µM 19% | [10]; at 100.0 µM -78%
active: [14]; at 50.0 µM 96.2% | [1]; at 50.0 µM 91.4% | [3]; at 50.0 µM 96.2% | [5]; at 50.0 µM 92.2% | [6]; [17] 84% | [6]; at 50.0 µM 96.1% | [15]; [16] 77% | [15]; [17] 75% | [15]; at 50.0 µM 97.7%

— PubChem BioAssay (NCI)
